# From PubChem
# In the library only some 6.1% were active in any assay of this set; here they are far more common.
# D1 antagonist – antagonists of human D1 dopamine receptor; 360,000 tested, 3.2% active; activity change, negative = inhibition, % at 10 µM; P21728; HEK293 TREx D1 cells, calcium flux, dopamine EC80; active compounds read low; in the data active = activity change below about -30%; also: % is scaled to controls: 0 for no effect and ±100 for the full control effect
#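 Tetracycline-induced HEK293 T-REx cells with force-coupled D1 receptor were loaded with a no-wash calcium dye. Compound was added after a 10 s baseline and read kinetically for 180 s; EC80 dopamine was then added and calcium flux followed another 180 s.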
# D3 ag – D3 dopamine receptor (human) agonism; D3R DiscoveRx beta-arrestin cells, luminescence, 90 min; max activation, %; 410,000 tested, 0.58% active; in the data active = max activation above about 30%; also: 0% is about no effect
# Target sequence (P35462 whole entry, looked up): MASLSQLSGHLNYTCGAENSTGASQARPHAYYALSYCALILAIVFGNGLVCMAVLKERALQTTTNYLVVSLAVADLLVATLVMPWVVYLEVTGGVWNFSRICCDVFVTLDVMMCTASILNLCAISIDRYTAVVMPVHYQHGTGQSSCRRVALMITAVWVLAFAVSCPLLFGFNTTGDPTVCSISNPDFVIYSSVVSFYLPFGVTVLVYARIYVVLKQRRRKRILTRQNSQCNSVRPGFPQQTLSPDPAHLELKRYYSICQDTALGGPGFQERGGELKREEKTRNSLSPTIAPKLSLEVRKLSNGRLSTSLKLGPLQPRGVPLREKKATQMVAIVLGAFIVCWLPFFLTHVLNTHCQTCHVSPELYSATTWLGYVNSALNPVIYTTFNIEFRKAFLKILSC
#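 Agonist-mode cell screen: cells plated at 1500/well and incubated overnight at 37 °C, then exposed to library compounds for 90 min at 37 °C. Detection reagent was added for 30–60 min at room temperature, and luminescence was read.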
# ERG Ets-DNA blk – blocks human ERG Ets domain binding to DNA. fluorescence polarization, His-ERG Ets domain / labelled DNA. Potency, µM (top dose mostly 76.9 µM), for inactives: at the top dose FP activity, negative = inhibition, hits mostly inhibitors. 370,000 tested, 0.028% active. AID 624246; active = well fitted inhibition curve with a large enough effect in the polarisation, with a control signal flat; inconclusive = small, poorly fitted or top-dose-only effect, or effect the other way, or a change in a side signal; inactive = no such curve, though single readings can be large or run the other way; the % refers to the polarisation;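 also: polarization taken with two DNA probes labelled with fluorescein and Texas red; potency is read from the fitted curve at half-maximal effect; % of control where 0% means no effect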
#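 His-tagged ERG Ets domain (1 uM in the protein solution; 300mM KCl, 50mM Tris-HCl, 1mM EDTA, 1mM DTT, pH 7.5) received compound, then a probe mix of 5 nM fluorescein-DNA and 100nM Texas-615-DNA. Fluorescence polarization was read for both dyes.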
# D1 ag – human D1 receptor agonism; activation, % at 2 µM; 360,000 tested, 1% active; AID 504660; HEK293 T-REx D1 cells, calcium flux, agonist mode; in the data active = activation above about 30%; also: 0% is about no effect
#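 Inducible HEK293 T-REx D1 cells, force-coupled to calcium signalling, were plated at 4000 cells/well with tetracycline and held overnight at 30 C. After no-wash calcium dye loading, compound-evoked calcium rise over 180 s flagged agonists.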
# D1 potentiator – potentiators of human D1 dopamine receptor | 360,000 tested, 0.036% active | HEK293 TREx D1 cells, calcium flux, dopamine EC20 potentiation | potentiation, % at 10 µM; in the data active = potentiation above about 30%; also: 0% is about no effect
# D3 antag – blocks the human D3 dopamine receptor. 360,000 tested, 2.5% active. D3R cells, DiscoveRx beta-arrestin luminescence, antagonist mode; active compounds read low. P35462. AID 652054. max response, negative = inhibition, %; in the data active = max response below about -50%; inconclusive = no clear call, values can overlap the other calls; also: % is scaled to controls: 0 for no effect and ±100 for the full control effect
#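 Cells plated overnight at 1500 cells/well, then exposed to library compounds with dopamine controls for 90 minutes at 37 degrees C. DiscoveRx reagent added for 30–60 minutes at room temperature; luminescence read, quantitative HTS format.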
# Active calls of the source: *; ? = inconclusive; . = no result shown; ! = repeats disagree.
SMILES,D1 antagonist,D3 ag,ERG Ets-DNA blk,D1 ag,D1 potentiator,D3 antag
O=[N+]([O-])c1ccccc1-c1ccc(CN2CCN(c3ccccc3)CC2)o1,-33*,0,7%,0,-9,-58*
COc1ccc(C)cc1NC(=O)c1sc2nc(C)nc(N3CCOCC3)c2c1C,5,3,1%,0,-4,13
C/C(CCc1ccco1)=N\NC(=O)CNc1c(Br)cc(Br)cc1Br,-44*,0,-1%,4,-2,13
O=C(NCCCN1CCN(c2ccc(F)cc2)CC1)Nc1ccccc1Cl,-67*,-19,12%,43*,0,.
Cc1nc2[nH]c(=O)c3c(n2n1)NC1=C(C(=O)CC(C)(C)C1)C3c1ccccc1 (stereo unspecified),-51*,-1,-7%,5,-3,20
CCCN1C(=O)S/C(=C\c2ccc(N3CCOCC3)cc2C)C1=O,-3,.,.,5,-6,.
CC(=O)N1CCN(c2ccc(NC(=O)c3ccc(C(C)(C)C)cc3)cc2)CC1,6,17,.,1,4,-89*
CN1CCN(NC(=O)c2cn(-c3ccccc3)nc2-c2cccc(Br)c2)CC1,-33*,-6,2%,14,-10,-11
Cc1ccc(OCCCCN2CCc3ccccc3C2)c(C)c1,-6,-31,-1%,0,-7,-106*
COc1ccc(OCCN2CCN(C(=O)c3ccc(OC)c(OC)c3)CC2)cc1,-2,112*,-2%,5,.,9
O=C(/C=C/c1cccs1)NCc1cccs1,.,-2,4%,.,.,-8
COc1cccc(-n2c(SCC(=O)Nc3c(C)cc(C)cc3C)nc3c([nH]c4ccccc43)c2=O)c1,8,4,5%,0,-4,.
Cc1ccc(CN2CCN(CC(C)C)C(CCO)C2)s1 (stereo unspecified),-3,-4,-4%,3,0,8
COc1ccc(N2CCN(CCCNC(=O)C3COc4ccccc4C3)CC2)cc1 (stereo unspecified),-19,-13,-1%,13,-1,.
O=C(/C=C\c1ccccc1)NC1CC(=O)N(c2ccccc2)C1 (stereo unspecified),.,45*,5%,0,-2,.
CCCOc1ccc(/C=C2\SC(N)=NC2=O)cc1OC,-42*,-1,4%,0,-14,16
CC1CCCN(C(=O)CCNS(=O)(=O)c2ccc(Br)cc2)C1 (stereo unspecified),-27,-1,20%,10,-3,4
O=C(c1cccc(C(F)(F)F)c1)N1CCCC1,2,2,7%,1,-4,18
CCc1ccc(S(=O)(=O)/N=C2\C=C(Nc3ccc(O)cc3)C(=O)c3ccccc32)cc1,-3,-30,?,8,-6,-90*
Cc1ccc(C)c(C(=O)C(C)OC(=O)c2cccn2C)c1 (stereo unspecified),16,-1,0%,1,-7,-51*
COc1ccc(-c2csc(NCc3ccco3)n2)cc1C,-14,-7,-3%,-1,-3,0
O=Cc1c(N2CCC3(CC2)OCCO3)nc2ccccn2c1=O,-10,-4,0%,1,-7,-12
CC(C)c1ccc(C2C3=C(CC(C)(C)CC3=O)NC3=C2C(=O)c2ccccc23)cc1 (stereo unspecified),7,-2,-9%,1,-1,-29
COc1ccccc1N1CCN(CC(O)COCc2cccs2)CC1 (stereo unspecified),-37*,-3,13%,7,1,-62*
Cc1ccc(C)c2sc(NC(=O)CN3C(=O)CCC3=O)nc12,-45*,-6,-1%,3,7,-28
Cc1ccc(CNC(=O)c2ccc(N3CCC4(CC3)CC(c3ccccc3)=NO4)c(N)c2)cc1,-12,34*,-5%,3,-6,36
CC(C)(C)c1ccc(Oc2ccc(NC(=O)c3ccco3)cn2)cc1,-1,-1,2%,3,-3,-15
